Laboratory results taken from PubChem BioAssay AID1159580 (chemical genetic matrix, 2015).
Values joined by “and” are separate entries in the source; they are usually repeats but may differ in a detail not shown here. Equal entries are not always repeated. Hit rate of the full screen: of about 5,500 compounds, about 2,000 (36%) were called active. Inconclusive results (about 18%) are left out. Cut-off read from the data, not from the text of the source: active = normalized growth mostly below about 0.91 (no sharp cut-off); inconclusive = no clear call, values can overlap the other calls; inactive = mostly above about 0.92. The list shows a part of the results.

Test: chemical genetic growth profiling, strain panel (AID 1159580);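 note: tested at 20 µM; growth read once vehicle control cultures reached saturation at 30 °C; 1 = growth at the plate median or of vehicle wells; lower values mean less growth of the strain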
Settings: S. cerevisiae deletion strains, growth OD

Measured: normalized growth

C[C@@H](N)[C@@H](O)c1ccccc1
inactive: locus YAL021C, strain ccr4, active compounds read low 0.991 | locus YAL030W, strain snc1, active compounds read low 0.98 | locus YBL061C, strain skt5, active compounds read low 1.01 | locus YBR009C, strain hhf1, active compounds read low 1 | locus YBR021W, strain FUR4, active compounds read low 1.05 | locus YBR023C, strain chs3, active compounds read low 0.997 | locus YBR171W, strain sec66, active compounds read low 1 | locus YBR229C, strain ROT2, active compounds read low 0.967 | locus YBR231C, strain swc5, active compounds read low 0.969 | locus YBR279W, strain paf1, active compounds read low 1.01 | locus YCL011C, strain gbp2, active compounds read low 0.994 | locus YCL016C, strain dcc1, active compounds read low 0.985 | locus YCL029C, strain bik1, active compounds read low 0.982 | locus YCL069W, strain vba3, active compounds read low 1 | locus YCR088W, strain abp1, active compounds read low 0.992 | locus YDL005C, strain med2, active compounds read low 0.977 | locus YDL035C, strain GPR1, active compounds read low 1 | locus YDL040C, strain nat1, active compounds read low 1 | locus YDL074C, strain BRE1, active compounds read low 1.05 | locus YDL101C, strain DUN1, active compounds read low 0.983 | locus YDL134C, strain PPH21, active compounds read low 0.987 | locus YDL185W, strain tfp1, active compounds read low 0.966 | locus YDL192W, strain arf1, active compounds read low 1.02 | locus YDR001C, strain nth1, active compounds read low 1.01 | locus YDR069C, strain doa4, active compounds read low 0.985 | locus YDR101C, strain arx1, active compounds read low 0.989 | locus YDR137W, strain rgp1, active compounds read low 0.862 | locus YDR150W, strain NUM1, active compounds read low 0.994 | locus YDR159W, strain sac3, active compounds read low 0.949 | locus YDR162C, strain NBP2, active compounds read low 0.951 | locus YDR195W, strain ref2 0.988 | locus YDR297W, strain sur2, active compounds read low 0.994 | locus YDR318W, strain mcm21, active compounds read low 0.978 | locus YDR334W, strain swr1, active compounds read low 0.997 | locus YDR335W, strain msn5, active compounds read low 0.988 | locus YDR388W, active compounds read low 0.994 | locus YDR392W, strain spt3, active compounds read low 0.955 | locus YDR502C, strain sam2, active compounds read low 0.991 | locus YEL003W, strain gim4, active compounds read low 0.995 | locus YEL037C, strain rad23, active compounds read low 1.01 | locus YEL061C, strain CIN8 (second series), active compounds read low 0.993 | locus YEL061C, strain CIN8, active compounds read low 0.987 | locus YER015W, strain faa2, active compounds read low 0.995 | locus YER016W, strain bim1, active compounds read low 0.975 | locus YER110C, active compounds read low 0.974 | locus YER111C, strain swi4, active compounds read low 0.981 | locus YER155C, strain BEM2 (second series), active compounds read low 0.973 | locus YER155C, strain BEM2, active compounds read low 1.02 | locus YER167W, strain BCK2, active compounds read low 0.999 | locus YFR010W, strain ubp6, active compounds read low 1 | locus YGL078C, strain dbp3, active compounds read low 0.991 | locus YGL086W, strain mad1, active compounds read low 1.03 | locus YGL167C, strain pmr1, active compounds read low 0.999 | locus YGL173C, strain kem1, active compounds read low 0.993 | locus YGL227W, strain vid30, active compounds read low 1.01 | locus YGL240W, strain doc1, active compounds read low 1 | locus YGL248W, strain PDE1, active compounds read low 0.974 | locus YGL253W, strain hxk2, active compounds read low 0.99 | locus YGR135W, strain pre9, active compounds read low 0.949 | locus YGR252W, strain gcn5, active compounds read low 0.968 | locus YHR013C, strain ard1, active compounds read low 0.975 | locus YHR027C, strain rpn1, active compounds read low 1 | locus YHR030C, strain SLT2, active compounds read low 1 and 1.03 | locus YHR079C, strain IRE1 (second series), active compounds read low 0.993 | locus YHR079C, strain IRE1, active compounds read low 1.02 | locus YHR094C, strain hxt1, active compounds read low 0.973 | locus YHR129C, strain ARP1, active compounds read low 0.997 | locus YHR142W, strain chs7, active compounds read low 0.971 | locus YHR200W, strain rpn10, active compounds read low 0.997 | locus YIL066C, strain RNR3, active compounds read low 0.966 | locus YIL073C, strain SPO22, active compounds read low 1.03 | locus YIL125W, strain kgd1, active compounds read low 0.986 | locus YIR030C, strain dcg1, active compounds read low 0.999 | locus YJL092W, strain hpr5, active compounds read low 1 | locus YJL095W, strain BCK1 (second series), active compounds read low 0.999 | locus YJL095W, strain BCK1, active compounds read low 0.928 and 1.01 | locus YJL115W, strain asf1, active compounds read low 0.991 | locus YJL129C, strain trk1, active compounds read low 0.992 | locus YJL134W, strain LCB3, active compounds read low 0.988 | locus YJL154C, strain vps35, active compounds read low 0.993 | locus YJL164C, strain tpk1, active compounds read low 1.01 | locus YJL166W, strain qcr8, active compounds read low 0.983 | locus YJL168C, strain set2, active compounds read low 1.01 | locus YJL187C, strain SWE1 (second series), active compounds read low 0.964 | locus YJR043C, strain POL32, active compounds read low 1.01 | locus YJR066W, strain TOR1, active compounds read low 0.942 | locus YJR075W, strain HOC1, active compounds read low 0.984 | locus YKL009W, strain mrt4, active compounds read low 1.04 | locus YKL068W, active compounds read low 0.978 | locus YKL085W, strain MDH1 (second series), active compounds read low 0.998 | locus YKL085W, strain MDH1, active compounds read low 0.998 | locus YKL160W, strain elf1, active compounds read low 0.974 | locus YKR001C, strain vps1, active compounds read low 1.01 | locus YKR026C, strain gcn3, active compounds read low 1.02 | locus YKR091W, strain srl3, active compounds read low 0.987 | locus YLL001W, strain dnm1, active compounds read low 1.01 | locus YLL026W, active compounds read low 0.995 | locus YLL041C, strain sdh2, active compounds read low 1.01 | locus YLR027C, strain aat2, active compounds read low 0.995 | locus YLR039C, strain RIC1, active compounds read low 0.953 | locus YLR058C, strain SHM2, active compounds read low 0.978 | locus YLR102C, strain apc9, active compounds read low 0.99 | locus YLR113W, strain HOG1, active compounds read low 1.03 | locus YLR221C, strain rsa3, active compounds read low 0.994 | locus YLR258W, strain gsy2, active compounds read low 1.01 | locus YLR262C, strain YPT6, active compounds read low 0.927 | locus YLR268W, strain sec22, active compounds read low 0.988 | locus YLR320W, strain mms22, active compounds read low 0.955 | locus YLR330W, strain CHS5, active compounds read low 0.997 | locus YLR342W, strain FKS1 (second series), active compounds read low 1.06 | locus YLR342W, strain FKS1, active compounds read low 0.995 | locus YLR357W, strain rsc2, active compounds read low 0.988 | locus YLR370C, strain arc18, active compounds read low 1 | locus YLR371W, strain rom2, active compounds read low 0.975 | locus YLR384C, strain iki3, active compounds read low 0.977 | locus YLR418C, strain cdc73, active compounds read low 0.939 | locus YML016C, strain PPZ1, active compounds read low 0.994 | locus YML032C, strain rad52, active compounds read low 0.967 | locus YML120C, strain ndi1, active compounds read low 0.992 | locus YML124C, strain tub3, active compounds read low 0.993 | locus YMR058W, strain fet3, active compounds read low 0.972 | locus YMR078C, strain ctf18, active compounds read low 1.01 | locus YMR125W, strain sto1, active compounds read low 0.983 | locus YMR129W, active compounds read low 0.997 | locus YMR205C, strain PFK2, active compounds read low 0.998 | locus YMR223W, strain ubp8, active compounds read low 0.964 | locus YMR231W, strain pep5, active compounds read low 1 | locus YMR263W, strain SAP30, active compounds read low 0.987 | locus YMR307W, strain GAS1, active compounds read low 1.09 | locus YNL067W, strain RPL9B, active compounds read low 0.975 | locus YNL071W, strain lat1, active compounds read low 0.989 | locus YNL153C, strain GIM3, active compounds read low 0.974 | locus YNL183C, strain NPR1, active compounds read low 0.929 | locus YNL209W, strain ssb2, active compounds read low 1.01 | locus YNL233W, strain BNI4, active compounds read low 1 | locus YNL248C, strain rpa49, active compounds read low 0.99 | locus YNL250W, strain rad50, active compounds read low 0.992 | locus YNL271C, strain bni1, active compounds read low 0.995 | locus YNL298W, strain CLA4, active compounds read low 0.982 | locus YNL307C, strain MCK1, active compounds read low 0.984 | locus YNL322C, strain KRE1 (second series), active compounds read low 0.99 | locus YNR049C, strain mso1, active compounds read low 1.01 | locus YNR052C, strain pop2, active compounds read low 0.973 | locus YOL006C, strain TOP1, active compounds read low 1.02 | locus YOL012C, strain htz1 1.02 | locus YOL147C, strain pex11, active compounds read low 0.996 | locus YOR001W, strain rrp6, active compounds read low 1 | locus YOR061W, strain CKA2, active compounds read low 0.98 | locus YOR069W, strain VPS5, active compounds read low 1 | locus YOR070C, strain gyp1, active compounds read low 0.999 | locus YOR080W, strain dia2, active compounds read low 1 | locus YOR083W, strain WHI5, active compounds read low 0.948 | locus YOR106W, strain vam3, active compounds read low 1 | locus YOR136W, strain idh2, active compounds read low 0.993 | locus YOR144C, strain elg1, active compounds read low 0.989 | locus YOR184W, strain ser1, active compounds read low 1.01 | locus YOR231W, strain MKK1, active compounds read low 1.01 | locus YOR265W, strain rbl2, active compounds read low 0.993 | locus YOR270C, strain vph1, active compounds read low 0.9 | locus YOR290C, strain snf2, active compounds read low 0.993 | locus YOR316C, strain cot1, active compounds read low 0.985 | locus YPL051W, strain arl3, active compounds read low 0.981 | locus YPL078C, strain atp4, active compounds read low 0.98 | locus YPL106C, strain sse1, active compounds read low 1 | locus YPL240C, strain hsp82, active compounds read low 1 | locus YPL241C, strain CIN2, active compounds read low 0.989 | locus YPL256C, strain CLN2, active compounds read low 1.03 | locus YPR119W, strain clb2, active compounds read low 1.01 | locus YPR141C, strain kar3, active compounds read low 0.994 | locus YPR163C, strain tif3, active compounds read low 0.971 | locus YPR167C, strain met16, active compounds read low 1 | strain wtn01, active compounds read low 1.03
active: locus YAL026C, strain drs2, active compounds read low 0.89 | locus YLR262C, strain YPT6 (second series), active compounds read low 0.823
